PubChem BioAssay (Tox21)
Inconclusive results are not listed. Unmarked numbers belong to inactive results. Active and inactive are the calls of the source. Calls come from the whole dose curve; as a rule, active = well fitted activation curve with a large enough effect; inconclusive = small, poorly fitted or top-dose-only effect; inactive = flat fitted curve, though single readings scatter.

Test: qHTS assay to identify small molecule phospholipidosis (PLD) inducers (AID 1259344)
Settings: HepG2 phospholipidosis, LipidTOX Red imaging, 24 h; series mostly up to 38.3 µM; PLD induction: at the top concentration
Procedure, shortened: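 HepG2 cells, 900/well, treated with compound plus LipidTOX Red for 24 h at 37 C; amiodarone positive and DMSO negative controls. Fixed with paraformaldehyde/Hoechst, then high-content imaging scored LipidTOX pit count and integrated intensity per well and per cell.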
% is set by controls: 0 for no effect and ±100 for the full control effect; potency is the fitted concentration of half-maximal effect.

Row | Structure (SMILES) | PLD induction | Potency
1 | CN(C)CCC(O)(c1ccccc1)c1ccccc1Cl (stereo not drawn) | 4.15% | –
2 | CCC1OC(=O)C[C@@H](O)[C@H](C)[C@@H](O[C@@H]2O[C@H](C)C[C@H](N(C)C)[C@H]2O)[C@@H](CC=O)C[C@@H](C)C(=O)/C=C/[C@]2(C)OC2C1C (stereo partly drawn) | – | inactive
3 | NCC(O)CC(=O)O (stereo not drawn) | 0.204% | –
4 | CNCCC=C1c2ccccc2CCc2ccccc21 | – | 10 µM (active)
5 | CC(=O)OCC(=O)[C@@]1(O)CC[C@H]2[C@@H]3C[C@H](C)C4=CC(=O)C=C[C@]4(C)[C@H]3[C@@H](O)C[C@@]21C | -0.177% | –
6 | O=C(O)c1cc2cc(Cc3cccnc3)ccc2o1 | 0.373% | –
7 | CC[C@@H](C(=O)[C@@H](C)[C@@H](O)[C@H](C)CCc1ccc(C)c(O)c1C(=O)O)[C@H]1O[C@](CC)([C@H]2CC[C@](O)(CC)[C@H](C)O2)C[C@@H]1C | -2.45% | –
8 | O=c1[nH]c(=O)n([C@H]2C[C@H](O)[C@@H](CO)O2)cc1/C=C/Br | -1.81% | –
